# Assay outcomes: PubChem BioAssay, National Center for Advancing Translational Sciences (NCATS)
# Shown are actives, neighbours in structure and some others; about 15% of the full set was active somewhere.
# HCMV inh = qHTS Assay for inhibitors of the human cytomegalovirus (HCMV); activity change, negative = inhibition, % at 57.5 µM; AID 1259415, 2018; 410,000 compounds, 4.5% hits; HFF cells, HCMV-luciferase reporter, 72 h; hits give low values; in the data active means activity change below about -60%; inconclusive means no clear call, values can overlap the other calls; inactive means above about -39%; further: on the % scale 0 is the no-effect control and ±100 the full control effect
#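 Human foreskin fibroblasts infected with luciferase-reporter HCMV at MOI 1 PFU/cell, compounds at two doses. Luciferase measured 72 h post infection; normalized to buffer-only basal and Salinomycin (10uM) controls.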
# HCV inh = qHTS Assay for Inhibitors of Hepatitis C Virus (HCV); Huh7.5.1 HCVcc-Cre infection, luciferase reporter, 44 h; 340,000 compounds, 3.4% hits; AID 651820, 2012; Potency, µM (series often up to 41.8 µM), for inactives: top-dose activity change, negative = inhibition, usual class: inhibitors; further: potency means the concentration at half of the fitted maximal effect; on the % scale 0 is the no-effect control and ±100 the full control effect
#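 Antiviral activity was scored by luciferase reporter output from cells infected with HCVcc-Cre (~0.5 moi) in presence of compound, 44 h infection period, cells seeded 1,000/well 4 h prior.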
# SARS PLP yeast = qHTS of Yeast-based Assay for SARS-CoV PLP; S. cerevisiae expressing SARS-CoV PLpro, growth rescue; Potency, µM (highest dose often 32.9 µM), without a hit: top-dose activity, positive = growth rescue, hits mostly activators; 330,000 compounds, 0.19% hits; calls by dose curve; further: potency means the concentration at half of the fitted maximal effect; 0% is about no effect; nearly all actives have a fitted effect of over 55% in size
# Sm TGR inh = qHTS Assay for the Inhibitors of Schistosoma Mansoni Peroxiredoxins; Schistosoma mansoni thioredoxin glutathione reductase (TGR), Q962Y6; purified TGR, DTNB reduction, TNB absorbance 405 nm; Potency, µM (titrated, usually from 114 µM), inactives show at the top dose activity change, negative = inhibition, usual class: inhibitors; 360,000 compounds, 3% hits; further: potency means the concentration at half of the fitted maximal effect; on the % scale 0 is the no-effect control and ±100 the full control effect; nearly all actives have a fitted effect of over 60% in size
#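 Kinetic colorimetric format: TGR-catalysed, NADPH-driven DTNB reduction monitored via TNB absorbance. Enzyme dispensed at 20 nM; compound exposure 15 min at room temperature before reaction start.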
# Pf growth 96h = Primary qHTS for delayed death inhibitors of the malarial parasite plastid, 96 hour incubation; P. falciparum luciferase reporter growth, 96 h; AID 504834, 2011; Potency, µM (series often up to 28.7 µM), for the others: at the highest dose activity change, negative = inhibition, hits mostly inhibitors; 320,000 compounds, 6.9% hits; further: potency means the concentration at half of the fitted maximal effect; on the % scale 0 is the no-effect control and ±100 the full control effect
#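 Cell-based qHTS: luciferase-tagged P. falciparum in erythrocytes (2% hematocrit, 0.05% parasitemia final) incubated with compounds for 96 hours, 37 C, 5% CO2; luciferase detection reagent then added and luminescence measured.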
# Pf growth 48h = Primary qHTS for delayed death inhibitors of the malarial parasite plastid, 48 hour incubation; P. falciparum luciferase growth in erythrocytes, 48 h; Potency, µM (series often up to 28.7 µM), without a hit: at the highest dose activity change, negative = inhibition, actives largely listed as inhibitors; 310,000 compounds, 5.9% hits; AID 504832, 2011; further: potency means the concentration at half of the fitted maximal effect; on the % scale 0 is the no-effect control and ±100 the full control effect
#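 Growth was read as firefly luciferase luminescence after a 48 h, 37 C, 5% CO2 exposure of compounds to reporter-bearing P. falciparum cultures (0.1% parasitemia, 2% hematocrit final) in Albumax-supplemented RPMI 1640.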
# * hit, by the source's call; ? = inconclusive; · = no result given; [ ] = dose if it differs, or a comment. Unless noted, the call rests on the fitted dose curve; in most records, active means well fitted curve in the direction sought with a large enough effect; inconclusive means small, poorly fitted or top-dose-only effect, or another doubt; inactive means no such curve, though single readings can be large; an effect the other way counts as inactive or inconclusive.
SMILES,HCMV inh,HCV inh,SARS PLP yeast,Sm TGR inh,Pf growth 96h,Pf growth 48h
CCOC(=O)C(C)Oc1ccc(C2NC(=O)NC(C)=C2C(=O)Nc2ccccc2C)cc1 (stereo unspecified),-37.6,21.9%,-3.0%,0.2%,?,10.4µM*
COc1ccc(Cl)cc1NC(=O)c1c(NCc2ccc(C)o2)sc2c1CCCC2,25.5,·,·,28.2µM*,·,·
Cc1ccc(C2NC(=O)c3c(sc(C)c3C)N2)c(O)c1 (stereo unspecified),39.6,-6.3%,-5.2%,25.1µM*,-2.5%,·
O=C(COC(=O)c1ccc(S(=O)(=O)N2CCCC2)cc1)Nc1cccc(Br)c1,28.0,16.1%,6.9%,-0.5%,-15.6%,17.8%
CCOc1ccc(N(CC(=O)NCCc2ccc(C)cc2)S(=O)(=O)c2c(C)noc2C)cc1,-69.1*,-17.1%,-3.8%,-17.3%,?,?
Cc1ccc(S(=O)(=O)N2CCC([C@H](C#N)c3ccccc3)CC2)cc1,-12.4,·,·,·,·,·
N=c1n(CC(=O)c2ccc([N+](=O)[O-])cc2)c2ccccc2n1Cc1ccccc1,-82.7*,?,-14.6%,7.7%,?,8.28µM*
CC(=O)Nc1ccc2c(c1)N(S(=O)(=O)c1cccs1)CCC2,9.8,-7.9%,0.4%,2.3%,48.2%,-3.3%
CSc1ccc(C(=O)C2CCCN(C(=O)Cc3nonc3C)C2)cc1 (stereo unspecified),-3.8,-7.6%,0.9%,4.3%,3.8%,-1.6%
CC1CCN(c2cc(N(C)CCO)c([N+](=O)[O-])c3nonc23)CC1,-39.9,-1.6%,1.9%,44.7µM*,?,-18.6%
N/N=C(/Cc1nc2ccccc2[nH]1)c1ccc([N+](=O)[O-])cc1,64.3,?,-10.4%,-11.0%,44.9%,?
O=[N+]([O-])c1nn(-c2ccc3c(c2)OCCO3)n(O)c1=NC1CCCC1,7.5,2.82µM*,15.0%,8.8%,0.5%,·
Cc1cccc(-n2ccnc2CN2CCN(C3CCCC3)C(CCO)C2)c1 (stereo unspecified),-26.4,14.7%,0.8%,?,6.57µM*,-14.0%
C[C@H]1CN(c2ccccc2)C(=O)[C@@H]1CC(=O)Nc1ccc(Br)cc1,-10.9,·,·,·,·,·
Cc1ccc(NC(=O)Cn2nc(-c3ccccc3)nc(Cc3ccccc3)c2=O)cc1,?,·,·,-6.7%,·,·
COc1ccc(OC)c(NC(=O)CN2C(=O)C(C)N(c3ccc(C)cc3)C2=O)c1 (stereo unspecified),-10.0,?,0.6%,-0.3%,?,-17.0%
CC(=O)Nc1ccc(-c2ccc3nnc(C)n3n2)cc1,59.2,9.7%,2.3%,-0.4%,?,-2.2%
CC(Oc1ccccc1F)C(=O)Nc1ccc2ccccc2c1 (stereo unspecified),-77.4*,-11.9%,?,5.0%,67.3%,74.2%
O=C(NCCc1c[nH]c2ccccc12)C1CCC(=O)N(CCc2cccc(F)c2)C1 (stereo unspecified),42.2,13.9%,-2.0%,-11.0%,?,60.6%
NC(=O)[C@H](Cc1cc2ccccc2s1)NC(=O)[C@@H]1CC2(CC(c3cccc(NC(=O)[C@@H]4CCC(=O)N4)c3)=NO2)CN1C(=O)/C=C/Sc1ccccc1 (stereo partly specified),5.7,-5.6%,-1.8%,-20.0%,?,13.1µM*
Cc1cc(C)nc(/N=C(\N)Nc2ccc([N+](=O)[O-])cc2)n1,-16.4,-23.9%,6.8%,-3.5%,10.0%,3.8%
CSc1nc2nccc(/C=C\c3ccccc3)n2n1,-106.0*,?,-14.3%,-19.2%,?,?
O=C(c1ccccc1)N1N=C(c2ccccc2)CC1c1ccccc1 (stereo unspecified),26.6,12.8%,-1.3%,-16.8%,2.33µM*,·
O=C(OCc1ccccc1)N1CCN(C(c2ccnc3ccccc23)c2nnnn2-c2ccc3c(c2)OCCO3)CC1 (stereo unspecified),-18.3,·,·,·,·,·
O=C(COc1ccc2oc(-c3ccccc3)cc(=O)c2c1)Nc1ccccc1,8.5,-14.0%,13.6%,-3.6%,3.7µM*,13.2%
SMILES,HCMV inh,HCV inh,SARS PLP yeast,Sm TGR inh,Pf growth 96h,Pf growth 48h
COCCN(C(=O)COC(=O)c1ccccc1NCc1ccco1)c1c(N)n(Cc2ccccc2)c(=O)[nH]c1=O,6.5,?,-1.1%,6.8%,?,?
Cc1ccc(NC(=O)COC(=O)c2csc3c2CCC(C)C3)cc1S(=O)(=O)N1CCCCC1 (stereo unspecified),13.8,?,7.3%,-2.8%,29.4%,5.0%
CCN(CC)C(=O)C1CCCN(Cc2cccc(F)c2)C1 (stereo unspecified),-8.9,8.2%,-4.5%,8.2%[11.4 µM],-10.6%,·
O=S(=O)(c1ccc(F)cc1)N1CCN(C(=S)NCCc2ccccc2)CC1,-19.8,4.9%,3.3%,4.2%,?,1.85µM*
COc1cccc(Cn2c(=O)n(-c3cccc(Cl)c3C)c(=O)c3c4c(sc32)CN(C(C)=O)CC4)c1,?,·,·,3.4%,·,·
OC1(c2ccc(Cl)cc2)CCN(Cc2cn[nH]c2-c2ccccc2)CC1,?,?,0.4%,18.0%,9.28µM*,?
COc1ccc(NC(=O)Cn2c(=O)ccc3cc(S(=O)(=O)N4CCCC4)ccc32)cc1Cl,27.2,·,·,3.2%,·,·
Cc1ccc(NC(=O)C2CCN(S(=O)(=O)c3cc([N+](=O)[O-])ccc3Cl)CC2)nc1,-30.3,5.01µM*,0.2%,·,·,·
CC[C@@H]1CC=C[C@H]2[C@H]1C(=O)N(Cc1ccccc1)[C@H]2c1ccoc1,·,-27.3%,-10.6%,?,?,11.7µM*
C#CCOCCOCCOCCNc1nc(N2CCN(C(=O)CCCCCCCCCCNC(=O)[C@H](CCCCN)n3cc(C[C@@H](C)CC)nn3)CC2)nc(N2CCN(C(=O)CCCCCCCCCCNC(=O)[C@H](CCCCN)n3cc(C[C@@H](C)CC)nn3)CC2)n1,·,-11.5%[8.37 µM],·,·,·,·
OC(CNc1ncnc2sccc12)c1ccccc1 (stereo unspecified),?,3.16µM*,1.3%,3.5%,209.5%,146.2%
Cc1cc(CN(C)C(=O)c2ccc(OC3CCN(CCc4ccccc4)CC3)cc2)on1,8.2,-6.1%,4.1%,5.3%,?,?
CN1CCCC1=Nc1ccccc1,-19.4,·,·,·,·,·
CCCN(CC(=O)Nc1ccccc1OC)C(=O)c1cc(-c2ccccc2)nn1-c1ccccc1,11.3,11.2µM*,-4.7%,-11.2%,?,?
CCC1CN(C(=O)N2CCC(C(=O)NCCc3ccc(OC)cc3OC)CC2)c2ccccc2O1 (stereo unspecified),-20.8,12.6µM*,0.7%,8.6%,?,?
COc1ccc(CCn2c(=N)c(C(=O)NCc3ccco3)cc3c(=O)n4ccccc4nc32)cc1OC,-94.9*,?,·,·,·,·
COc1cc(OC)c(-c2nc3c[n+](CC(=O)c4ccccc4)ccc3n2C)cc1OC,-9.2,17.0%,-1.4%,-7.7%,?,1.85µM*
